Laboratory results as given in PubChem BioAssay (EPA / NIEHS).
Calls of active or inactive are those of the source. Rule for the calls: active = hit-call score of the fitted dose curve at least 0.9, where 1 is the maximum; inactive = score below 0.9.

Columns and labels:
[1] = APR_HepG2_P-H2AX_72hr: Apredica 72-hour HepG2 Assay for H2AX Phosphorylation (AID 2282916); details: imaging, actives raise or lower the signal;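 note: phospho-histone H2A.x immunostain intensity per cell marking DNA damage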
In short: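 Following 72 hr treatment with 0.39–200 uM compound, HepG2 cells were formaldehyde-fixed, permeabilized and stained for phospho-H2A.x; signal was measured by high-content imaging and fitted bidirectionally against DMSO controls.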

[2] = APR_HepG2_MitoMembPot_72hr: Apredica 72-hour HepG2 Assay for Mitochondrial Membrane Potential (AID 2282917); details: imaging, actives raise or lower the signal
In short: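 Membrane potential read by MitoTracker Red CMXRos (250 nM, 30 min, pre-fixation) fluorescence imaging of HepG2 after 72 hr exposure. Ten concentrations, 0.39–200 uM, duplicate wells, 0.5% DMSO; fitted in both directions against DMSO baseline.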

[3] = APR_HepG2_MitoticArrest_72hr: Apredica 72-hour HepG2 Assay for Mitotic Arrest (AID 2282918); details: high-content imaging, actives raise or lower the signal
In short: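 HepG2 cells treated 72 h at 0.39–200 uM, 0.5% DMSO final; formaldehyde-fixed, stained with Hoechst 33342 and phospho-histone H3 antibody, imaged by high-content fluorescence; bidirectional fit versus DMSO.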

[4] = APR_HepG2_MicrotubuleCSK_72hr: Apredica 72-hour HepG2 Assay for Microtubule CSK Stabilty (AID 2282919); details: HepG2 microtubule cytoskeleton, high-content imaging, actives raise or lower the signal
In short: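 Read-out is tubulin fluorescence intensity from high-content imaging of HepG2 cells, with nuclei identified by Hoechst 33342. Treatment lasts 72 h at 0.39–200 uM, and curves are fitted bidirectionally against the DMSO negative control.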

[5] = APR_HepG2_P-H2AX_24hr: Apredica 24-hour HepG2 Assay for H2AX Phosphorylation (AID 2282920); details: high-content imaging, actives raise or lower the signal
In short: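 HepG2 cells dosed 24 h at 0.39–200 uM (10 points, duplicate, 0.5% DMSO final). Formaldehyde-fixed and permeabilized, then immunostained for phospho-H2A.x with Hoechst. Fluorescence quantified by high-content imaging, fitted bidirectionally versus DMSO.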

[6] = APR_HepG2_StressKinase_72hr: Apredica 72-hour HepG2 Assay for Stress Kinase (AID 2282921); details: HepG2 stress kinase (phospho-c-Jun) imaging, actives raise or lower the signal
In short: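 Fluorescence intensity of Cy3-tagged anti-phospho-c-Jun antibody, quantified per cell from Hoechst-defined nuclei across six images per well, served as the read-out following 72 h exposure (0.39–200 uM, 0.5% v/v DMSO).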

[7] = APR_HepG2_StressKinase_24hr: Apredica 24-hour HepG2 Assay for Stress Kinase (AID 2282922); details: HepG2 stress kinase (phospho-c-Jun) imaging, actives raise or lower the signal
In short: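 HepG2, 24 hr dosing, 0.39–200 uM in duplicate, 0.5% DMSO; formaldehyde fix (3.7%), 0.5% Triton X-100; anti-phospho-c-Jun + Cy3 secondary, Hoechst counterstain; ArrayScan imaging; bidirectional curve fit vs DMSO baseline.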

[8] = APR_HepG2_p53Act_72hr: Apredica 72-hour HepG2 Assay for p53 Activation (AID 2282923); details: high-content imaging, actives raise or lower the signal;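 note: average cellular p53 protein immunofluorescence intensity in HepG2 cells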
In short: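 HepG2 monolayers receive test compounds in duplicate at ten concentrations (0.39 through 200 uM) for 72 hr. They are then formaldehyde-fixed, antibody-labelled for p53, Hoechst-stained and imaged, with activity fitted bidirectionally versus DMSO.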

[9] = APR_HepG2_MitoMass_72hr: Apredica 72-hour HepG2 Assay for Mitochondrial Mass (AID 2282924); details: high-content imaging, actives raise or lower the signal;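 note: MitoTracker Red CMXRos stain intensity per cell imaged as mitochondrial mass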
In short: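 HepG2, 72 hr cmpd, 10 conc 0.39–200 uM in dup, DMSO 0.5% v/v. MitoTracker Red CMXRos 250 nM 30 min pre-fix; formaldehyde 3.7% fix 30 min RT. HCS imaging, gain/loss fit vs DMSO.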

[10] = APR_HepG2_NuclearSize_72hr: Apredica 72-hour HepG2 Assay for Nuclear Size (AID 2282925); details: high-content imaging, actives raise or lower the signal
In short: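 HepG2; cpd 0.39–200 uM, 10 conc, duplicate; 72 h; DMSO 0.5% v/v; fix 3.7% formaldehyde 30 min RT; Triton permeabilization; Hoechst 2 ug/mL; HCS imaging 20x; nuclear diameter; gain/loss fit vs DMSO.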

[11] = ATG_CRE_CIS: Attagene CIS-FACTORIAL HepG2 Assay for human cAMP Responsive Element (CRE) binding protein 3 (AID 2282926); details: HepG2 CRE cis-reporter, Attagene multiplexed mRNA; actives raise or lower the signal
In short: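 HepG2 cells transiently transfected with cis-element-driven multiple reporter transcription units; CRE reporter mRNA measured 24 h after dosing by RT-PCR, 6-FAM labelling, HpaI digestion and capillary electrophoresis. Bidirectional fit versus DMSO baseline.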

[12] = biological target: CCAAT/enhancer-binding protein beta (Homo sapiens) (UniProt P17676); test: ATG_C_EBP_CIS: Attagene CIS-FACTORIAL HepG2 Assay for human CCAAT/Enhancer Binding Protein (C/EBP) beta (AID 2282927); details: HepG2 Attagene cis-factorial transcription factor reporter; actives raise or lower the signal
In short: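 Changes in reporter mRNA, rather than exogenous chimeric receptor activity, reflect native C/EBP signalling in transfected HepG2 cells dosed for 24 h; transcripts are detected by RT-PCR and capillary electrophoresis.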

[13] = ATG_CMV_CIS: Attagene CIS-FACTORIAL HepG2 Assay for human CMV (Internal Marker) (AID 2282928); details: HepG2 CMV promoter reporter, transcription factor profiling; actives raise or lower the signal;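 note: endpoint acts as a background internal control marker rather than a target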
In short: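 HepG2 cells transiently transfected with multiple cis-regulated reporter units; 24 h compound exposure. Reporter mRNA quantified by RT-PCR, 6-FAM primer-extension labeling, HpaI digestion and capillary electrophoresis; bidirectional fitting against DMSO baseline.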

[14] = ATG_DR4_LXR_CIS: Attagene CIS-FACTORIAL HepG2 Assay for human Liver X Receptor (LXR), DR4 submotif (AID 2282929); details: HepG2 Attagene DR4 cis-reporter, mRNA transcription; actives raise or lower the signal
In short: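 HepG2 cells were transiently transfected with multiple cis-regulated reporter units and dosed for 24 hours. The DR4 reporter mRNA was quantified by RT-PCR, 6-FAM labelling and capillary electrophoresis. Bidirectional fits used DMSO as baseline.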

[15] = biological target: Aryl hydrocarbon receptor (Homo sapiens) (UniProt P35869); test: ATG_Ahr_CIS: Attagene CIS-FACTORIAL HepG2 Assay for human Aryl Hydrocarbon Receptor (Ahr) (AID 2282930); details: HepG2 AhR cis-factorial reporter transcription; actives raise or lower the signal
In short: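 HepG2, transient MRTU (cis) transfection, 24 h exposure. RNA → cDNA → PCR → 6-FAM primer extension → HpaI 2 h 37 C → CE. Fit: bidirectional, DMSO baseline.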

[16] = ATG_AP_1_CIS: Attagene CIS-FACTORIAL HepG2 Assay for human Activator Protein 1 (AP-1) (AID 2282931); details: HepG2 Attagene cis-factorial AP-1 reporter mRNA; actives raise or lower the signal
In short: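 HepG2 cells transiently transfected with cis-element-driven reporter transcription units, dosed for 24 hours. Reporter mRNA measured by RT-PCR, 6-FAM labelling, HpaI digestion and capillary electrophoresis. Bidirectional fitting against DMSO baseline.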

[17] = ATG_AP_2_CIS: Attagene CIS-FACTORIAL HepG2 Assay for human Activator Protein 2 (AP-2) (AID 2282932); details: HepG2 AP-2 cis-reporter, Attagene transcription factor profiling; actives raise or lower the signal
In short: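 Step one: transient transfection of HepG2 with reporter transcription units. Step two: 24 h chemical exposure. Step three: RNA extraction, RT-PCR, labelled fragment analysis by capillary electrophoresis; DMSO serves as baseline.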

[18] = ATG_BRE_CIS: Attagene CIS-FACTORIAL HepG2 Assay for human Bone Morphogenetic Protein (BMP) Response Element (BRE) (AID 2282933); details: HepG2 BMP response element reporter, Attagene transcription factor profiling; actives raise or lower the signal
In short: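 After a 24 h chemical treatment, transiently transfected HepG2 cells were lysed for RNA; reporter transcripts were quantified by fluorescent RT-PCR and capillary electrophoresis, normalised to DMSO.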

[19] = biological target: Retinoic acid receptor alpha (Homo sapiens) (UniProt P10276); test: ATG_DR5_RAR_CIS: Attagene CIS-FACTORIAL HepG2 Assay for human Retinoic Acid Receptor Alpha (RARE), DR5 submotif (AID 2282934); details: HepG2 Attagene cis-factorial RARE DR5 reporter, mRNA; actives raise or lower the signal;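 for AC50: reporter responds to endogenous RAR alpha beta and gamma in HepG2 not RARA alone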
In short: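 HepG2, transient cis-reporter transfection, 24 h exposure. mRNA readout: RT-PCR, FAM label, HpaI cut, capillary electrophoresis. DMSO baseline, gain/loss fitting.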

[20] = biological target: Transcription factor E2F1 (Homo sapiens) (UniProt Q01094); test: ATG_E2F_CIS: Attagene CIS-FACTORIAL HepG2 Assay for human E2F Transcription Factor 1 (AID 2282935); details: HepG2 Attagene cis-reporter, E2F reporter RNA transcripts; actives raise or lower the signal
In short: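 Total RNA from 24 h-treated, reporter-transfected HepG2 cells undergoes DNase I treatment, oligo(dT) reverse transcription, PCR and 6-FAM primer extension before capillary electrophoresis.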

Measured: AC50

Retinoic acid receptor alpha (Homo sapiens), sequence (P10276 whole entry, looked up): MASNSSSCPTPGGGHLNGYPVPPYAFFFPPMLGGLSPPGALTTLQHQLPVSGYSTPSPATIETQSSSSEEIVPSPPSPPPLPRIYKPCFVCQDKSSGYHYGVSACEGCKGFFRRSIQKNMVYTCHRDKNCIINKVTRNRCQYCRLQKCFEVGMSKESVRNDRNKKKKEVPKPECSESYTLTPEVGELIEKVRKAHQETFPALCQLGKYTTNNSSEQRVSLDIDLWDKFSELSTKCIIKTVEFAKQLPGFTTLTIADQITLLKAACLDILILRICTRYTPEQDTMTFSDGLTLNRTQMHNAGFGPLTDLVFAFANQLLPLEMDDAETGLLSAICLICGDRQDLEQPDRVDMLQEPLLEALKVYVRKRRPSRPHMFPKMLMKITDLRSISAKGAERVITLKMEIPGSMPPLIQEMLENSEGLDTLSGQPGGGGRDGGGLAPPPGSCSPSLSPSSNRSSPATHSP
Transcription factor E2F1 (Homo sapiens), sequence (Q01094 whole entry, looked up): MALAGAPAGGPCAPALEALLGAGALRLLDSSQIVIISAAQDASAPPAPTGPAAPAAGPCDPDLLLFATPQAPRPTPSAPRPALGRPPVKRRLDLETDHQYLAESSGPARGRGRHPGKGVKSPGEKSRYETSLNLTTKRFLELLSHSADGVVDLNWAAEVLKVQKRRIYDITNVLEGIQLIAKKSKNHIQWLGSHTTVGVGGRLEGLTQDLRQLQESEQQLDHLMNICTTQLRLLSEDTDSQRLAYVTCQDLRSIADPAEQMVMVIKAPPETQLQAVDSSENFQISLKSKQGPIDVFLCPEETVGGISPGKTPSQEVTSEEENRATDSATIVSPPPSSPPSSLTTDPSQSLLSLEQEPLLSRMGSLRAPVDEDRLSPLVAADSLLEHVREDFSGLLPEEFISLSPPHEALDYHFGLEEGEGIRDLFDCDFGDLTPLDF
Aryl hydrocarbon receptor (Homo sapiens), sequence (P35869 whole entry, looked up): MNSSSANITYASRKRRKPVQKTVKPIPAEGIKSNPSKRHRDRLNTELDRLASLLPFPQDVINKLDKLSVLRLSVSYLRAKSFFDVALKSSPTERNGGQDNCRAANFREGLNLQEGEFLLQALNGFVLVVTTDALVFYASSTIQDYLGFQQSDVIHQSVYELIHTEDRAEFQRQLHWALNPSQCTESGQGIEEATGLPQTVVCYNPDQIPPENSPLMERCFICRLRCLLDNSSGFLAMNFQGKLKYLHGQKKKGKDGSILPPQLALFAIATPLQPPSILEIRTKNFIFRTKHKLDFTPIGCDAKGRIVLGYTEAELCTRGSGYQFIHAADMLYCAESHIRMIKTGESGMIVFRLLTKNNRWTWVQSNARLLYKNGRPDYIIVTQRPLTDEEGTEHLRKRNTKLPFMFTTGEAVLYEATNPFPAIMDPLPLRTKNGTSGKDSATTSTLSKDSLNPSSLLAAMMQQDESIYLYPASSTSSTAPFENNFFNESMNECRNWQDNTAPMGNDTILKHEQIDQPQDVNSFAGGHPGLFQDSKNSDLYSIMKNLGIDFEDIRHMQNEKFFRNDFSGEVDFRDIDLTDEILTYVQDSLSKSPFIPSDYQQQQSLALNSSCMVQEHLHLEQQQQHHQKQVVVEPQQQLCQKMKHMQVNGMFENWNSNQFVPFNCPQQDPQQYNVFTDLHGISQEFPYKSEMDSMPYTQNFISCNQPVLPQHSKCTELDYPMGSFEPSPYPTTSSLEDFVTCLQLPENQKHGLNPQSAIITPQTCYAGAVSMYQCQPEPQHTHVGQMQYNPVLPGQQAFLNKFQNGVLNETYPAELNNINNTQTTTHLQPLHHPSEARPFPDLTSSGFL
CCAAT/enhancer-binding protein beta (Homo sapiens), sequence (P17676 whole entry, looked up): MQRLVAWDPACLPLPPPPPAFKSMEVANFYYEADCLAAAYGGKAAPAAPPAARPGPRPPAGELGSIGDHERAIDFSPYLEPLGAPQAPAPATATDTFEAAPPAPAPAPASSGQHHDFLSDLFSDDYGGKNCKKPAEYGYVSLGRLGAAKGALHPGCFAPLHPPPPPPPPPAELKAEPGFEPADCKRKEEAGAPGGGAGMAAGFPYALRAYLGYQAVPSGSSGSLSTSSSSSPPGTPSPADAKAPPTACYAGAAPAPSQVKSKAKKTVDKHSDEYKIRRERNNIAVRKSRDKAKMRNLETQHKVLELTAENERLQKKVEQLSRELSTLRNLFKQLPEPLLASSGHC

CCOC(=O)c1ccc(C2CCC(NC[C@H](O)COc3ccc(O)c(NS(C)(=O)=O)c3)CC2)cc1 (some centres not stated)
active: [1] 14 µM | [3] 20.3 µM | [4] 41.9 µM | [5] 40 µM | [7] 28.3 µM | [8] 14.5 µM | [10] 22.7 µM | [11] 51.8 µM | [12] 51.1 µM | [14] 60 µM | [16] 51.5 µM | [19] 51.4 µM
inactive: [2] | [6] | [9] | [13] | [15] | [17] | [18] | [20]

CC/C(=C\C(=N/O)C(N)=O)C(C)[N+](=O)[O-] (configuration not stated)
inactive: all assays above

CC(C)CC(C)(O)C#CC(C)(O)CC(C)C (configuration not stated)
not listed: [19]
inactive: all other assays above

C1=CCCC=CCCC=CCC1
active: [13] 135 µM | [14] 100 µM | [16] 161 µM
not listed: [19]
inactive: all other assays above

Cc1[nH]cnc1C[C@H]1CCc2c(C)c3ccccc3n2C1=O
inactive: [2] | [4] | [10] | [12] | [13] | [15] | [16] | [17] | [20]
active: [1] 89 µM | [3] 98.8 µM | [5] 92.8 µM | [6] 65 µM | [7] 100 µM | [8] 95 µM | [9] 24.4 µM | [11] 29.7 µM | [14] 42.1 µM | [18] 29.7 µM

Cc1ccc(S(=O)(=O)O)cc1C
active: [9] 0.0391 µM
inactive: all other assays above
